Test results taken from PubChem BioAssay (NCATS).
Records with an inconclusive call do not appear. Unmarked numbers belong to inactive results. Active and inactive are the calls of the source. The call rests on the fitted dose curve; in most records, active means well fitted inhibition curve with a large enough effect; inconclusive means small, poorly fitted or top-dose-only effect; inactive means flat fitted curve, though single readings scatter.

System: CRL-7250
Assay: Cytotoxic Profiling of Annotated Libraries Using Quantitative High-Throughput Screening (AID 1296008); further: nearly all actives have a fitted effect of over 60% in size
Settings: Five cell lines viability, CellTiter-Glo ATP luminescence, 48-72 h; max response: stronger effect = lower value
Method in brief: (§1)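 Cytotoxicity was measured as CellTiter-Glo ATP luminescence, read after 10 min at room temperature. Compound treatment of the cells lasted 48 or 72 hr at 37 degrees Celsius in a qHTS format.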
On the % scale 0 is the no-effect control and ±100 the full control effect.

Compound	max response	outcome
CC(=O)OCC1OC(OC2COC(OC3COC(OC4C(OC5C(CO)OC(OC6CCC7(C)C(CCC8(C)C7CC=C7C9CC(C)(C)CCC9(C(=O)OC9OC(CO)C(O)C(O)C9OC9OCC(OC%10OCC(O)(CO)C%10O)C(O)C9O)C(O)CC78C)C6(C)C)C(O)C5O)OCC(O)C4O)C(O)C3O)C(O)C2O)C(OC(=O)/C=C/c2ccccc2)C(O)C1OC(C)=O (configuration not stated)	2.77%	
CC[C@H]1OC(=O)[C@H](C)[C@@H](O[C@H]2C[C@@](C)(OC)[C@@H](O)[C@H](C)O2)C(C)[C@@H](O[C@@H]2O[C@H](C)C[C@H](N(C)C)[C@H]2O)[C@](C)(O)C[C@@H](C)CN(C)[C@H](C)[C@@H](O)[C@]1(C)O (some centres not stated)	-0.571%	
C=CC(C)(C)C12Nc3c(ccc4c3OC(C)(C)C=C4)C1(O)CC1C(=O)N3CCCC3C(=O)N12 (configuration not stated)	0.0002%	
O=C(O)[C@H](Cc1ccccc1)Oc1ccc(-c2ccccc2)cc1	-13.4%	
C=C[C@H]1[C@H](O[C@@H]2O[C@H](CO)[C@@H](O)[C@H](O)[C@H]2O)OC=C2C(=O)N3Cc4c([nH]c5ccccc5c4=O)[C@@H]3C[C@H]21		inactive
C/C=C/C(=O)OC1/C=C/C(O)C(OC(C)=O)CCC(=O)OC1C (configuration not stated)	-1.17%	
OCC(O)C(c1c[nH]c2ccccc12)c1c[nH]c2ccccc12 (configuration not stated)		inactive
C=C1CC[C@@H]2[C@@](C)(CO[C@@H]3O[C@H](CO)[C@@H](O)[C@H](O)[C@H]3O)[C@H](O)CC[C@@]2(C)[C@@H]1CC/C(C)=C/CO[C@@H]1O[C@H](CO)[C@@H](O)[C@H](O)[C@H]1O		inactive

System: HaCat
Assay: as above
Settings: Five cell lines viability, CellTiter-Glo ATP luminescence, 48-72 h; max response: stronger effect = lower value
Method in brief: as §1

Compound	outcome	max response
O=C(OCC1OC(Oc2ccc(O)cc2COC(=O)C2(O)C(O)CCC(=O)C2OC(=O)C2C=CCC2)C(OC(=O)C2C=CCC2)C(O)C1O)C1C=CCC1 (configuration not stated)	inactive	
CC(C)c1cc2c(c(O)c1O)[C@@]13CCCC(C)(C)C1[C@@H](O)[C@@H]2OC3=O (some centres not stated)	inactive	
COc1cc(/C=C/C(=O)O[C@H]2C[C@@H]3C(C(=O)O)=CO[C@@H](O[C@@H]4O[C@H](CO)[C@@H](O)[C@H](O)[C@H]4O)[C@@H]3[C@H]2C)ccc1O		3.27%
CC1(C(=O)O)CCCC2(C)C3CC4C5CC3(CCC12)CC45C (configuration not stated)	inactive	
C=C1C(O)CCC2(C)CC3(OC)OC(=O)C(C)=C3CC12 (configuration not stated)	inactive	
COc1cc(C2Oc3c(OC)cc(CCCO)cc3C2CO)ccc1O (configuration not stated)	inactive	
C/C=C1/[C@H](O[C@@H]2O[C@H](CO)[C@@H](O)[C@H](O)[C@H]2O)OC=C(C(=O)OC)[C@H]1CC(=O)OCCc1ccc(O)c(O)c1	inactive	
CCCC1=CC2=C(CO1)C(=O)C(C)(O)C(OC(=O)c1c(C)cc(OC)cc1O)C2 (configuration not stated)	inactive	
CC1(C)CCC[C@]2(C)C1CC=C(CO)[C@H]2CC/C(=C/CO)CO (some centres not stated)	inactive	
C=C1CC[C@H]2[C@@](C)(CCC(OC3OC(CO)C(O)C(O)C3O)[C@@]2(C)CO)C1C(=O)CC1=CCOC1=O (some centres not stated)	inactive	
CC(C)(O)C1OC1C1=CC(=O)C2(C)OC2C1O (configuration not stated)	inactive	
CC(=O)O[C@H]1C[C@@H](O)C(C)(C)C2C[C@@H](OC(C)=O)[C@@]3(C)C4=CCC(C(CO)CC(O)C5OC5(C)C)[C@]4(C)CCC3[C@]21C (some centres not stated)	inactive	
C=C[C@@]1(C)CCC2=C([C@H]1OC(C)=O)[C@H](OC(C)=O)CC1[C@](C)(C(=O)OC)CC[C@H](OC(C)=O)[C@]21C (some centres not stated)	inactive	
CC1=C2C(=O)C=C(CO)C2[C@H]2OC(=O)[C@H](C)[C@@H]2[C@@H](OC(=O)Cc2ccc(O)cc2)C1 (some centres not stated)		3.29%
O=C(NCCN1CCCC1)c1cc(-c2ccc(CN3CCOCC3)cc2)nc2ccc(F)cc12	inactive	
CN1CCN(c2nc(-c3ccc(C(=O)NC4(C(=O)NCC#N)CCCCC4)cc3)cs2)CC1		1.43%
CC1(C)CC[C@]2(C(=O)O)CC[C@]3(C)C(=CCC4[C@@]5(C)C(=O)C[C@H](O)[C@@](C)(CO)C5CC[C@]43C)[C@@H]2C1 (some centres not stated)		-1.1%
CC(=O)OC/C(=C/C(=O)O)CC[C@@H]1C(C)=CC(=O)[C@@H]2C(C)(C)CCC[C@@]12C	inactive	
C/C=C(\C)C(=O)OC[C@H]1O[C@@H](O[C@H]2[C@@H](O[C@H]3O[C@H](COC(=O)/C(C)=C/C)[C@@H](O)[C@H](O)[C@H]3O[C@@H]3O[C@H](COC(=O)/C(C)=C/C)[C@@H](O)[C@H](OC(=O)/C(C)=C/C)[C@H]3O)O[C@H](COC(=O)/C(C)=C/C)[C@@H](O)[C@@H]2O)[C@H](O)[C@@H](O)[C@@H]1O		-1.65%
CC1(CO)CCCC2(C)C3COC(=O)C3=CC(O)C12 (configuration not stated)		-5.37%

Compound	outcome	max response
C=C1CC[C@@H]2C(C)(C)CCC[C@@]2(C)[C@@H]1CC/C(=C/C(=O)OC)COC(C)=O	inactive	
CS(=O)(=O)c1ccccc1N1CCN(c2nc3c(c(=O)[nH]2)CSCC3)CC1	inactive	
CC(=O)OC1CC2C(C)(C)C(=O)C=CC2(C)C2CC(=O)C3=C(CCC3C3=CC(O)OC3=O)C12C (configuration not stated)	inactive; activator	
CC(C)C1NC(=O)C(CC2(O)c3ccccc3N3C(=O)C(Cc4ccccc4)NC32)NC1=O (configuration not stated)	inactive	
NC[C@H]1CCC[C@@H](CNC(=O)[C@@H](Cc2c[nH]c3ccccc23)NC(=O)N2CCC3(C=Cc4ccccc43)CC2)C1	inactive	
COc1ccc(O[C@@H]2O[C@H](CO)[C@@H](O)[C@H](O)[C@H]2O)cc1OC		-16.7%
C=C1CCC(OC(C)=O)C2(C)CC3OC(=O)C(C)=C3CC12 (configuration not stated)	inactive	
O=C1OC(c2ccc(O)cc2)C(O)=C1Cc1ccccc1 (configuration not stated)	inactive	
CC1CC(=O)C2C(O)(C1)CC(O)C13OC1c1c(O)cccc1C(=O)C23O (configuration not stated)	inactive	
CCN=C1N[C@@H]2[C@@H](O)[C@H](O)[C@@H](CO)O[C@@H]2S1		2.86%
COc1cccc(Cn2ncc3c4sc(S(C)=O)cc4n(C)c3c2=O)c1 (configuration not stated)	inactive	
CC(=O)OCC1OC(OC2COC(OC3COC(OC4C(OC5C(CO)OC(OC6CCC7(C)C(CCC8(C)C7CC=C7C9CC(C)(C)CCC9(C(=O)OC9OC(CO)C(O)C(O)C9OC9OCC(OC%10OCC(O)(CO)C%10O)C(O)C9O)C(O)CC78C)C6(C)C)C(O)C5O)OCC(O)C4O)C(O)C3O)C(O)C2O)C(OC(=O)/C=C/c2ccccc2)C(O)C1OC(C)=O (configuration not stated)	inactive	
CC[C@H]1OC(=O)[C@H](C)[C@@H](O[C@H]2C[C@@](C)(OC)[C@@H](O)[C@H](C)O2)C(C)[C@@H](O[C@@H]2O[C@H](C)C[C@H](N(C)C)[C@H]2O)[C@](C)(O)C[C@@H](C)CN(C)[C@H](C)[C@@H](O)[C@]1(C)O (some centres not stated)		-11.4%
C=CC(C)(C)C12Nc3c(ccc4c3OC(C)(C)C=C4)C1(O)CC1C(=O)N3CCCC3C(=O)N12 (configuration not stated)	inactive	
O=C(O)[C@H](Cc1ccccc1)Oc1ccc(-c2ccccc2)cc1		-11.4%
C=C[C@H]1[C@H](O[C@@H]2O[C@H](CO)[C@@H](O)[C@H](O)[C@H]2O)OC=C2C(=O)N3Cc4c([nH]c5ccccc5c4=O)[C@@H]3C[C@H]21		-8.84%
C/C=C/C(=O)OC1/C=C/C(O)C(OC(C)=O)CCC(=O)OC1C (configuration not stated)	inactive	
OCC(O)C(c1c[nH]c2ccccc12)c1c[nH]c2ccccc12 (configuration not stated)	inactive	
C=C1CC[C@@H]2[C@@](C)(CO[C@@H]3O[C@H](CO)[C@@H](O)[C@H](O)[C@H]3O)[C@H](O)CC[C@@]2(C)[C@@H]1CC/C(C)=C/CO[C@@H]1O[C@H](CO)[C@@H](O)[C@H](O)[C@H]1O	inactive	
